Screens (PubChem BioAssay)
gsp ag – activates gsp, the McCune-Albright syndrome mutation. gsp mutant cells, cAMP HTRF, 30 min. Potency, µM (highest dose often 76.9 µM), without a hit: at the top dose activation (cAMP increase), actives largely listed as activators. 340,000 compounds, 0.13% hits. AID 624287; active = well fitted activation curve with a large enough effect; inconclusive = small, poorly fitted or top-dose-only effect, or another doubt; inactive = no such curve, though single readings can be large or run the other way; cell line not stated here;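 also: phosphodiesterase inhibitor Ro 20-1724 added with compounds to block cAMP breakdown; potency is read from the fitted curve at half-maximal effect; nearly all actives have a fitted effect of over 60% in size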
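Cells in DMEM/10% FBS with G418 were pretreated with compounds in DMSO plus […] (300 uM stock) for 30 min at 37C. cAMP was measured by HTRF (cAMP-d2 plus anti-cAMP antibody-K) after 30 min at room temperature.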
RXFP1 agonist – agonists of human relaxin receptor RXFP1; Q9HBX9; HEK293T-RXFP1 cAMP TR-FRET, 30 min; response scale: percent of porcine relaxin response, buffer zero; Potency, µM (top dose mostly 57.5 µM), for the others: top-dose activation, hits mostly activators; 370,000 compounds, 0.3% hits; AID 2676; also: potency is read from the fitted curve at half-maximal effect; % is scaled to controls: 0 for no effect and ±100 for the full control effect; nearly all actives have a fitted effect of over 60% in size
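cAMP rise read by TR-FRET after 30 min, 37C compound exposure (up to 58 uM) in RXFP1-transfected HEK293 cells with Ro 20174 present. EC50 from Hill-equation fits, with 29 nM porcine relaxin as 100% and buffer as basal.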
CCT chaperon mod – changes cytosolic chaperonin activity; purified chaperonin ATPase assay, HTRF ADP detection, 30 min; AID 651819; activity change, % (test concentration not listed), hits read low; 360,000 compounds, 0.3% hits; in the data active = activity change below about -30%; also: % is scaled to controls: 0 for no effect and ±100 for the full control effect
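TRiC at 40 or 20 nM final (batch-dependent) in 30 mM Tris pH 7.4, 100 mM KCl, 5 mM MgCl2, 1 mM DTT, with compound at single 76 uM and 10 uM ATP, 30 min at 37 deg C. ADP detected by HTRF Transcreener, 665/615 ratio.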
gsp antagonist – gsp mutant antagonism | gsp-mutant cells, cAMP HTRF, 30 min | Potency, µM (doses to about 76.9 µM), inactives show at the top dose activity change, negative = inhibition, most hits filed as inhibitors | 340,000 compounds, 0.4% hits; calls by dose curve; cell line not stated here;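 also: intracellular cAMP measured with PDE inhibitor Ro 20-1724 present during compound exposure; potency is read from the fitted curve at half-maximal effect; % is scaled to controls: 0 for no effect and ±100 for the full control effect; nearly all actives have a fitted effect of over 65% in size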
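HTRF cAMP measurement after 30 min RT detection following 30 min, 37C compound treatment alongside […] (added as 300 uM solution) in G418-selected cells seeded at 2000/well and grown 16–24 h.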
RXFP1 antagonist – antagonists of human relaxin receptor RXFP1 | 350,000 compounds, 0.59% hits | Q9HBX9 | activity change, negative = inhibition, % at 57.5 µM | HEK293-RXFP1, relaxin-stimulated cAMP HTRF, 30 min; active compounds read low;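 active = activity change of -60% or lower, but not beyond a set lower limit; inconclusive = change between -60% and -40%, or beyond the set limit; inactive = change above -40%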; also: % is scaled to controls: 0 for no effect and ±100 for the full control effect
Mm-Cpn inhibitor – blocks the Methanococcus maripaludis chaperonin Mm-Cpn | Potency, µM (highest dose often 76.9 µM), inactives show top-dose activity, negative = inhibition, most hits filed as inhibitors | purified Mm-Cpn ATPase, ADP Transcreener TR-FRET | 330,000 compounds, 0.031% hits; also: potency is read from the fitted curve at half-maximal effect; % is scaled to controls: 0 for no effect and ±100 for the full control effect; nearly all actives have a fitted effect of over 80% in size
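Inhibition of chaperonin ATP hydrolysis is measured as reduced ADP production, detected by competitive TR-FRET in which signal falls with ADP. Final enzyme 25 nM and ATP 10 uM, reacted 30 min at 37°C.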
The depositor's hits bear a star; ! = not active in a repeat; [ ] = another dose, or the depositor's remark. Most compounds without a hit are left out; they make up all but 1.2% or so of the library. Unless noted, calls follow the shape of the dose curve; as a rule, active = well fitted curve in the direction sought with a large enough effect; inconclusive = small, poorly fitted or top-dose-only effect, or another doubt; inactive = no such curve, though single readings can be large; an effect the other way counts as inactive or inconclusive.

How did CC1(C(=O)NS(=O)(=O)c2ccc(Br)cc2)CCN1C(=O)CCc1ccccc1 (stereo not given) do in these assays?
CCT chaperon mod: -78.9*

What do the screens show for `CCOC(=O)c1ccc(NC(=O)c2nc(S(=O)(=O)Cc3ccccc3)ncc2Cl)cc1`?
gsp ag: -30.4%[15.4 µM]; RXFP1 agonist: 1.2%; CCT chaperon mod: -0.2; gsp antagonist: -13.1%; RXFP1 antagonist: -61.8*!; Mm-Cpn inhibitor: -4.3%

How did CCCCOc1ccc(N(CC(=O)NC(C)(C)CC)C(=O)CCC(=O)Nc2ccccn2)cc1 do in these assays?
gsp ag: 1.9%[15.4 µM]; RXFP1 agonist: -0.3%; CCT chaperon mod: -1.0; gsp antagonist: -5.3%; RXFP1 antagonist: -28.1; Mm-Cpn inhibitor: 1.3%

Results for COc1ccc(-c2c(-c3ccccc3OC)sc3ccccc23)cc1OC ?
gsp ag: 17.6%; RXFP1 agonist: 3.0%; CCT chaperon mod: 1.6; gsp antagonist: -6.7%; Mm-Cpn inhibitor: 35.5µM*

How did O=C(COc1cccc2ccccc12)Nc1cc(Cl)ccc1C(=O)O do in these assays?
gsp ag: 14.8%[15.4 µM]; RXFP1 agonist: 1.5%; CCT chaperon mod: 0.2; gsp antagonist: inconclusive; RXFP1 antagonist: -81.0*; Mm-Cpn inhibitor: -1.1%

What do the screens show for `CN(C)c1ccc(C(C#N)c2ccc(Cl)cc2)nn1` (stereo not given)?
gsp ag: -41.2%; RXFP1 agonist: 2.1%; CCT chaperon mod: -2.8; gsp antagonist: 4.7%; RXFP1 antagonist: 1.0; Mm-Cpn inhibitor: -2.3%

What do the screens show for `CCOC1(/N=C(\C)NS(=O)(=O)c2ccc(Cl)cc2)C(C)=CC(=O)C=C1C`?
gsp ag: 10.6%[15.4 µM]; RXFP1 agonist: -1.7%; CCT chaperon mod: -70.5*; gsp antagonist: -44.2%; RXFP1 antagonist: -5.6; Mm-Cpn inhibitor: 0.6%

Results for CCCCOc1ccc(C(=O)NCCS(=O)(=O)N2CCN(c3ccccc3OC)CC2)cc1 ?
RXFP1 agonist: 1.3%; RXFP1 antagonist: inconclusive

How did COc1ccc(-c2csc(NC(=O)CSCc3c(C)noc3C)n2)cc1OC do in these assays?
gsp ag: -7.5%; RXFP1 agonist: -1.7%; CCT chaperon mod: -1.5; gsp antagonist: inconclusive; RXFP1 antagonist: -31.3; Mm-Cpn inhibitor: -4.7%

What do the screens show for `COC(=O)[C@H]1C[C@@H]1[C@H](N)c1ccccc1`?
gsp ag: inconclusive; RXFP1 agonist: 0.0%; CCT chaperon mod: -49.4*; gsp antagonist: 8.7%; Mm-Cpn inhibitor: -3.4%

How did CC(C)c1ccc2oc(-c3cccc(NC(=O)c4ccc5c(c4)OCCO5)c3)nc2c1 do in these assays?
RXFP1 agonist: 6.1%; RXFP1 antagonist: -5.9

What do the screens show for `N#Cc1c(C(F)(F)F)cc(-c2ccc(Cl)cc2)[nH]c1=O`?
gsp ag: 24.2%; RXFP1 agonist: 4.4%; CCT chaperon mod: -1.2; gsp antagonist: 35.5µM*; RXFP1 antagonist: -10.1; Mm-Cpn inhibitor: 1.7%

What do the screens show for `Nc1nonc1C(=O)NCCN=Cc1ccccc1O`?
gsp ag: 3.8%; RXFP1 agonist: 4.5%; CCT chaperon mod: -1.0; gsp antagonist: 6.4%; RXFP1 antagonist: -6.3; Mm-Cpn inhibitor: -4.0%

Results for COc1ccccc1CCC(=O)OCC(=O)c1c(N)n(CC(C)C)c(=O)n(C)c1=O ?
gsp ag: -24.8%; RXFP1 agonist: 0.4%; CCT chaperon mod: 2.8; gsp antagonist: -45.6%; RXFP1 antagonist: -20.1; Mm-Cpn inhibitor: -0.3%

How did O=C(O)COc1ccc2nsnc2c1Cl do in these assays?
gsp ag: 5.2%; RXFP1 agonist: 8.4%; CCT chaperon mod: -0.8; gsp antagonist: inconclusive; Mm-Cpn inhibitor: 6.31µM*

What do the screens show for `Cc1cc2oc(C(=O)NCc3ccc(S(N)(=O)=O)cc3)c(C)c2cc1C`?
gsp ag: inconclusive; RXFP1 agonist: inconclusive; CCT chaperon mod: 0.1; gsp antagonist: 6.1%; RXFP1 antagonist: 0.8; Mm-Cpn inhibitor: -13.2%

Results for CN(C(=O)CSc1ncnc2ccccc12)C1CCS(=O)(=O)C1 (stereo not given) ?
gsp ag: 12.6µM*; RXFP1 agonist: 8.4%; CCT chaperon mod: 0.4; gsp antagonist: 8.4%; RXFP1 antagonist: 5.1; Mm-Cpn inhibitor: -3.6%

What do the screens show for `CCOC(=O)c1cnc2cc(-c3ccc(OCC)cc3)nn2c1-c1ccccc1`?
RXFP1 agonist: inconclusive; RXFP1 antagonist: -9.2

Results for COc1ccc(Nc2nc3ccccc3nc2NS(=O)(=O)c2cccs2)c(OC)c1 ?
gsp ag: -13.0%; RXFP1 agonist: 5.9%; CCT chaperon mod: -0.5; gsp antagonist: -9.0%; RXFP1 antagonist: 1.6; Mm-Cpn inhibitor: -0.8%
